RecA intein inh: inhibitors of M. tuberculosis RecA intein splicing. P9WHJ3. cell-free RecA intein splicing, fluorescence. inhibition, % (concentration not given with the values). 290,000 tested, 0.75% active. AID 2221; in the data active = inhibition above about 30%;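 also: 0% = vehicle wells and 100% = reference inhibitor control wells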
CCHF vOTU inh: CCHFV vOTU protease inhibition. 370,000 tested, 0.55% active. Pep-AMC fluorescence. inhibition, % at 11.5 µM; also: 0% = vehicle wells with enzyme and 100% = no enzyme wells
Mtb FBA inh: inhibits M. tuberculosis FBA enzyme; P9WQA3; purified M. tuberculosis FBA, fluorescence read-out; inhibition, % at 1 µM; 360,000 tested, 2.3% active; AID 588726; in the data active = inhibition above about 27%;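 also: 0% = vehicle and 100% = reference inhibitor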
Target sequence (P9WQA3 whole entry, looked up): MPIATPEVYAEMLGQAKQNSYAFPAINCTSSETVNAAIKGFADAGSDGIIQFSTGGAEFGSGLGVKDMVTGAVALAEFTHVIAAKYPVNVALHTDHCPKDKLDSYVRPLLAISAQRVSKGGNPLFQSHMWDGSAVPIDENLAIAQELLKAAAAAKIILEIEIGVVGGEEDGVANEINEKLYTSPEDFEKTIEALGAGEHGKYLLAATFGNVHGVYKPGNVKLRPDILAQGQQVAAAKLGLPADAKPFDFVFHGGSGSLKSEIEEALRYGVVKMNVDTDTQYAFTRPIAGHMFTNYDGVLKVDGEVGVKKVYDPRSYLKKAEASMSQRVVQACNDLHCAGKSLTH
GDH-TPI counter: counter-screen for M. tuberculosis FBA inhibitors: GDH-TPI coupled enzymes; GDH-TPI coupled enzyme counterscreen, NADH absorbance; inhibition, % at 4.8 µM; 360,000 tested, 1.2% active;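 also: 0% = DMSO wells and 100% = wells lacking the enzyme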
* marks the source's active call; other numbers are inactive results; ? = inconclusive; · = no result given; + = active, no number. Compounds with a hit are over-represented: about 4.2% of the library has one in this group of screens. Rule as the data show it, unless noted: active = inhibition above about 30%; inactive = the rest.

SMILES	RecA intein inh	CCHF vOTU inh	Mtb FBA inh	GDH-TPI counter
COc1ccccc1CCNC(=O)c1cc(C2CC2)nc2c1cnn2C(C)C	·	9	-1	-3
CC1(C(=O)NCC2CC2)Cc2c(-c3ccccc3)ccnc2O1 (centres undefined)	·	11	0	-6
CCC(=O)N1CCc2cc(Br)c(S(=O)(=O)N3CCC(C(=O)NC(C)(C)C)CC3)cc21	·	8	·	·
CN(C)CCCNC(=O)/C(=C/c1ccc(-c2ccc([N+](=O)[O-])cc2)o1)NC(=O)c1ccccc1	-1	2	-4	31*
CC1(C)CC(N2CCCCC2)=CC(=[N+]2CCCCC2)C1	0	29	-4	90*
CC(C)(C)OC(=O)N[C@@H](Cc1ccccc1)c1nnc(S(=O)(=O)Cc2ccccc2)o1	·	8	·	·
COc1ccc(-c2[nH]nc3c2C(c2ccc(OC(=O)N4CCOCC4)cc2)C(C#N)=C(N)O3)cc1 (centres undefined)	·	1	·	·
O=C(Nc1ccc2cn[nH]c2c1)c1c(Cl)cccc1Cl	1	-1	0	1
C/C(=N\N=C(/N)SC1CC(=O)N(c2ccccc2)C1=O)c1cccs1 (centres undefined)	-1	11	1	41*
COc1ccc(N2CCN(C(=O)COC(=O)c3oc4ccc(OC)cc4c3C)CC2)cc1	-1	-9	14	5
COc1ccccc1OCCN1CSC(=S)N(C)C1	18	-1	1	-4
CN(C)c1ccc(/C=N/N2CCN(c3ccccn3)CC2)cc1	-2	4	-3	39*
CC(=O)Nc1cc(-c2cccc(NS(C)(=O)=O)c2)cn2c(-c3ccccc3)cnc12	·	-4	9	-2
CCOc1ccccc1-c1ccc(C(=O)NCc2ccccc2)o1	11	-51	+	14
COc1ccc(CCNC(=O)Nc2ccc3c(c2)OCO3)cc1OC	0	2	3	-10
CCOCCCNC(=O)C(NC(=O)c1ccccc1O)c1ccc(Cl)cc1 (centres undefined)	-2	·	52*	10
COc1ccc2oc(C(=O)Nc3nc(-c4ccccn4)cs3)c(C)c2c1	-1	6	10	-2
CCn1cc(/C=C(\NC(=O)c2ccccc2)C(=O)NCCCN2CCOCC2)c2ccccc21	-5	8	-2	40*
COc1cc(C)ccc1OCCCOc1ccccc1Cl	3	3	-2	8
CCCCc1cc(=O)oc2cc(C)cc(OC(C)C(=O)O)c12 (centres undefined)	-1	-61	134*	12
Cc1cc(O)cc(O)c1C(=O)Cc1ccccc1	2	-5	0	7
Cc1c(OC(C)C(=O)NC2CC(C)(C)NC(C)(C)C2)ccc2c3c(c(=O)oc12)CCC3 (centres undefined)	2	-2	20	8
COc1ccc(CCNC(=O)C(=O)c2cn(CC(=O)N3CCCC3)c3ccccc23)cc1	·	-6	1	19
O=C(Cc1csc(NC(=O)Nc2cccc(Cl)c2)n1)NC1CCCC1	-1	9	0	5
O=C1NCC2=C1C(c1ccccc1)Nc1ccccc1N2 (centres undefined)	?	7	6	32*
SMILES	RecA intein inh	CCHF vOTU inh	Mtb FBA inh	GDH-TPI counter
O=[N+]([O-])c1ccc(NCc2ccc(Cl)cc2)nc1	5	-5	-3	34*
Cc1cnc(C(=O)OCC(=O)c2ccc(Br)s2)cn1	2	-7	-1	5
CN(C)S(=O)(=O)c1ccc(Cl)c(NC(=O)COC(=O)CCC2CCCCC2)c1	·	17	-1	-3
COc1cccc(-c2cc3nc(-c4ccccc4)cc(=O)n3[nH]2)c1	0	-26	84*	14
O=C1NCCC/C1=N\Nc1ccc(Br)cc1	1	13	0	37*
Cc1cc(=O)oc2cc(OCC(=O)N3CCN(C(C)c4ccccc4)CC3)c(Cl)cc12 (centres undefined)	·	-234	+	3
CS(=O)(=O)Nc1ccc(-c2cccc3nccn23)cc1	·	-144	162*	9
O=C(NCc1ccco1)c1ccc2ccccc2n1	-1	1	0	-2
CCCc1[nH]nc2c1C(c1ccc(OC)c(Cn3nnc4ccccc43)c1)C(C#N)=C(N)O2 (centres undefined)	70*	·	-4	9
CN(C)c1ccc(C=Cc2nccc3ccccc23)cc1	·	17	-3	·
COc1ccc(C=C2OC(=O)C(C(C)=O)=C2O)cc1	·	9	14	59*
Cc1noc(/C=C/N(C)C)c1S(=O)(=O)N1CCCC(C(=O)NCc2ccc(Cl)cc2)C1 (centres undefined)	·	6	-3	56*
CCNS(=O)(=O)c1ccc2nc(NC(=O)c3cccnc3)sc2c1	-10	1	-1	70*
CN(C(=O)c1cccc(NC(=O)Cc2cccc(NC(=O)C3CCN(C(=O)C4CCCCC4)CC3)c2)c1)C1CCC1	·	3	0	-1
O=C(CCc1ccccc1)NNC(=O)c1ccccc1C(=O)O	0	-4	-2	-2
COC(=O)c1ccc(C(=O)OC)c(NC(=O)Oc2ccccc2)c1	-90	-226	155*	5
Cc1nc2ccccc2c(=O)n1/N=C/c1ccc(N(C)C)cc1	4	-1	0	41*
CCC1C2CN(C(C)=O)CC=C2C(C#N)=C(N)C1(C#N)C#N (centres undefined)	-1	-8	6	6

Assay outcomes (PubChem BioAssay)
